Bioassay records from PubChem.
Most compounds without a hit are left out; they make up all but 3.4% or so of the library.
FBW7 act = human FBW7 E3 ligase activation, primary screen. AID 1259310. actives 0.13% (n = 650,000). normalized activity (activation), % at 26.1 µM. Q969H0. AlphaScreen FBW7–phospho-cyclin E peptide binding, activator screen; in the data active = normalized activity above about 1.9%;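 note: purified mutant Fbw7 with reduced substrate affinity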
Target sequence (Q969H0 whole entry, looked up): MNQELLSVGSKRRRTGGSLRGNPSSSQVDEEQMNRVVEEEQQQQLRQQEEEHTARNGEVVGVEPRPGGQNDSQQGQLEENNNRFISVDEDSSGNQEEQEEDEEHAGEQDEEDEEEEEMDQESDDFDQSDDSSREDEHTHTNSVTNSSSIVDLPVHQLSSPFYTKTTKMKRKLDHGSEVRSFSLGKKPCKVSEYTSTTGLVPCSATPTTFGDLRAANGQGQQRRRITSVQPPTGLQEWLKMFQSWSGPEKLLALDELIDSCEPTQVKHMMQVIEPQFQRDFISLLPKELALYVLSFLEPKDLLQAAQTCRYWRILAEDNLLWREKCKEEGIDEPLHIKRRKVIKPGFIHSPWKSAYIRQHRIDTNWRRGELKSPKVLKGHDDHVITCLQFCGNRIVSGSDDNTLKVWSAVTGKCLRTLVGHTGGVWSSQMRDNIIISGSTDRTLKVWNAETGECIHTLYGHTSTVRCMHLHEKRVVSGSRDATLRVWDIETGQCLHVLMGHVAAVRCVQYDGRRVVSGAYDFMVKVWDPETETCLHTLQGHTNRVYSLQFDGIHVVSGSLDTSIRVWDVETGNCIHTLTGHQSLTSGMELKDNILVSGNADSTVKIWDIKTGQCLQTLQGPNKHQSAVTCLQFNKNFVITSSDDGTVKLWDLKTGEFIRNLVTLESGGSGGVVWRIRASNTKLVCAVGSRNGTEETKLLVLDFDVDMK
GPR151 activ = activators of human GPR151 | PathHunter beta-arrestin GPR151 cells, luminescence | activation, % at 11.2 µM | actives 1% (n = 650,000); in the data active = activation above about 4.9%
TEAD-YAP block = TEAD-YAP interaction inhibition; inhibition, % at 9.12 µM; HEK-TIYL cells, TEAD-Gal4/YAP UAS-luciferase luminescence; actives 1.4% (n = 640,000); in the data active = inhibition above about 32%
MITF inh = inhibitors of human MITF | O75030 | AlphaScreen MITF homodimerization, bead proximity signal | inhibition, % at 2.6 µM | actives 0.91% (n = 650,000); in the data active = inhibition above about 50%
MITF inh conf = confirmation of human MITF inhibitors; shares compounds with MITF inh; AlphaScreen MITF homodimerization, biotin/His-MITF beads; inhibition, % at 2.6 µM; actives 16% (n = 4,700);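 active = inhibition above a cutoff derived from the DMSO control wells, cut at about 28% in these data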;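 note: inhibitors lower the bead chemiluminescence by keeping MITF from dimerizing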
AS interf DR = counter-screen: compounds optically interfering with AlphaScreen; shares compounds with MITF inh; AlphaScreen optical interference counterscreen, cell-free; IC50, µM; actives 6% (n = 480); call rule not given here
AlphaScreen intf2 = AlphaScreen optical interference, counter-screen; shares compounds with MITF inh; LysRS AlphaScreen counterscreen, signal interference, triplicate; inhibition, % at 2.6 µM; actives 7.6% (n = 4,700);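 active = inhibition above a cutoff derived from the DMSO control wells, cut at about 30% in these data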
Large screens that a line does not name were inactive (follow-up assays come after a bar, where shown).

FC(F)(F)Oc1ccc(-c2cnc3c(NCc4cccnc4)nccn23)cc1	none
CCc1nn2cc(-c3ccccc3)nc2s1	TEAD-YAP block 74.3
OCCN(Cc1ccccc1)Cc1cccc(F)c1	MITF inh 57 | MITF inh conf inactive | AlphaScreen intf2 inactive
Cc1ccc2nc(Nc3nc(C)c(C)c(=O)[nH]3)nc(C)c2c1	none
COc1cc(C)ccc1OCCCCN1CCNCC1	MITF inh 63 | MITF inh conf inactive | AlphaScreen intf2 inactive
COc1ccc(CN2CCN(Cc3ccccc3F)CC2)cc1OC	MITF inh 79.2 | MITF inh conf inactive | AlphaScreen intf2 inactive
COc1ccc(Cl)cc1NC(=O)c1sc2ncn(CC(=O)N3CCCCC3C)c(=O)c2c1C (centres undefined)	none
NNc1nc(NN)nc(Nc2ccccc2)n1	MITF inh 65.2 | MITF inh conf 97.4 | AlphaScreen intf2 100.3
O=C1CCCN1c1cccc(NS(=O)(=O)c2cccc3ccccc23)c1	MITF inh 51 | MITF inh conf inactive | AlphaScreen intf2 inactive
COC(=O)c1ccccc1OCCCOc1cccc2cccnc12	MITF inh 67.9 | MITF inh conf inactive | AlphaScreen intf2 inactive
Cc1cccc(NC(=O)CC2CSc3nc4c(cnn4-c4ccccc4)c(=O)n32)c1C (centres undefined)	none
CC(NCc1ccccc1)C1COc2ccccc2O1 (centres undefined)	MITF inh 58.5 | MITF inh conf inactive | AlphaScreen intf2 inactive
O=C(N/N=C/c1cc(Br)ccc1F)c1cccs1	none
CCOC(=O)CN1CCN(c2ccc(-c3cccc(C=O)c3)cn2)CC1	none
CC(=O)Nc1ccc(Sc2nc3ccccc3s2)c(Cl)c1	none
CCCS(=O)(=O)N1CCN(Cc2ccc(OC)c(OC)c2)CC1	MITF inh 52.6 | MITF inh conf inactive | AlphaScreen intf2 inactive
Cc1sc2ncnc(NCC(c3ccco3)N(C)C)c2c1C (centres undefined)	MITF inh 62 | MITF inh conf inactive | AlphaScreen intf2 inactive
CCOC(=O)N1CCc2c(sc(NC(=O)/C=C/c3ccccc3Cl)c2C#N)C1	none
CC(C1CCN(C(=O)CCc2nnc(CCc3ccccc3)o2)CC1)N1CCOCC1 (centres undefined)	none
O=C(COC(=O)c1cc(=O)[nH]c(=O)[nH]1)Nc1ccc(Oc2ccccc2)cc1	none
CCOC(=O)N1CCN(CC(=O)N2c3ccccc3CC2C)CC1 (centres undefined)	MITF inh 67 | MITF inh conf inactive | AlphaScreen intf2 inactive
COc1cc(CN2CCN(Cc3cccc(OC)c3OC)CC2)c([N+](=O)[O-])cc1OC	MITF inh 51.9 | MITF inh conf inactive | AlphaScreen intf2 inactive
Cc1ccc2cc(C#N)c(N3CCCN(C(=O)c4ccco4)CC3)nc2c1C	none
COc1ccc(S(=O)(=O)CCC(=O)Nc2nc3ccc(OC)cc3s2)cc1	MITF inh 53.9 | MITF inh conf 28.3 | AlphaScreen intf2 inactive
O=C(CN1C(=O)NC2(CCCCC2)C1=O)Nc1ccc(F)c(F)c1F	none
O=C(Cn1cc(NC(=O)c2ccc3c(c2)OCO3)cn1)NCCCOc1cccnc1	none
Cc1cccc(NC(c2cccnc2)c2ccc3ccc(C)nc3c2O)n1 (centres undefined)	none
CCC(C)NCCOc1ccc(OC)cc1 (centres undefined)	none
N#Cc1ccccc1NC(=O)C1CCCN1S(=O)(=O)c1ccc(Cl)s1 (centres undefined)	none
O=C1CSC(c2ccc(Cl)cc2Cl)N1c1ccc(Cl)cc1 (centres undefined)	none
CNC(=O)COc1cc(-c2cn[nH]c2)ccc1NC(=O)C1COc2ccc(OC)cc2C1 (centres undefined)	MITF inh 66 | MITF inh conf 52 | AS interf DR inactive | AlphaScreen intf2 inactive
COc1ccc(NCc2ccc(O)c3ncccc23)c(OC)c1	MITF inh 75 | MITF inh conf 46 | AlphaScreen intf2 89
COC(CNc1cc(-c2ccccn2)nc(-c2ccccn2)n1)OC	MITF inh 113.7 | MITF inh conf 116.1 | AlphaScreen intf2 100.3
O=C1C(=O)N(CCBr)C(c2ccccc2)/C1=C(\O)c1ccccc1 (centres undefined)	MITF inh 59 | MITF inh conf inactive | AlphaScreen intf2 inactive
Cc1c(C(=O)NCC2CCCO2)sc2ncn(CC(=O)N3CCCC(C)C3)c(=O)c12 (centres undefined)	none
